As usually defined, the inhibition is the drop in the measured response relative to a control, in per cent.

Structures are written as SMILES.

For assay [1], the target named is Tyrosine-protein kinase CSK (Homo sapiens) (UniProt P41240). The following applies: at 1 µM.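 Also: each value is an averaged inhibition reading.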
The target of assay [2] is T1, Discoidin domain-containing receptor 2 (Homo sapiens) (UniProt Q16832).
T1 sequence (whole entry): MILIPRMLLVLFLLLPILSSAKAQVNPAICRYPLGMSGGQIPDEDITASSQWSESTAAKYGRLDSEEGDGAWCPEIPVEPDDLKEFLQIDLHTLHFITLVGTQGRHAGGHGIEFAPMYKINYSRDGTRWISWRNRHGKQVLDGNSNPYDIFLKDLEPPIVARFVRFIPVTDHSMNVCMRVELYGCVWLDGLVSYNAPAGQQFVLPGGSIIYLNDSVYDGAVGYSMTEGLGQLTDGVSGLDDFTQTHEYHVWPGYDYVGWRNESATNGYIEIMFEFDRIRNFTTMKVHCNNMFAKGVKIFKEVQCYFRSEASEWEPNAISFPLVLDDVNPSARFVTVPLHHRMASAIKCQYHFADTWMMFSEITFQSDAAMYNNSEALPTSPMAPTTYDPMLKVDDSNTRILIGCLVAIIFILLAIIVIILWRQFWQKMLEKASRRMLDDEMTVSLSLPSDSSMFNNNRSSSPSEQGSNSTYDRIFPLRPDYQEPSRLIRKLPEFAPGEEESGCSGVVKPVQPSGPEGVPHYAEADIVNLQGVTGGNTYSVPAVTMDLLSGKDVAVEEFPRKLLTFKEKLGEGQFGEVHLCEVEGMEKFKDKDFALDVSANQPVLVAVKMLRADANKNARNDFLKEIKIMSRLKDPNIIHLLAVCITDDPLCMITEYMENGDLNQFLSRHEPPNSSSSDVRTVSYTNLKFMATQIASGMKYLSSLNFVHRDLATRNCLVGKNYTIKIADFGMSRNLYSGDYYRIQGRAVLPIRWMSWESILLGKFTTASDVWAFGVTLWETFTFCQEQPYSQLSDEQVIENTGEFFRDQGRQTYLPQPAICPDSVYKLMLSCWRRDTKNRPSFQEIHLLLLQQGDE
The following applies: at 0.1 µM.

Assay [3] deals with T1, Discoidin domain-containing receptor 2 (Homo sapiens). Particulars: at 1 µM.
The target of assay [4] is Epidermal growth factor receptor (Homo sapiens) (UniProt P00533). Particulars: at 0.1 µM.
The target is the same in assay [5]. The following applies: at 1 µM.
The test system of assay [6] is Epidermal growth factor receptor (Homo sapiens), P00533 [L858R]. The following applies: at 0.1 µM.
Assay [7] has the same test system. Particulars: at 1 µM.
In assay [8] the test system is Epidermal growth factor receptor (Homo sapiens), P00533 [L861Q]. The following applies: at 0.1 µM.
Assay [9] shares this test system. The following applies: at 1 µM.
Assay [10] relates to Epidermal growth factor receptor (Homo sapiens), P00533 [T790M]. The following applies: at 0.1 µM.
Sequence of Epidermal growth factor receptor (Homo sapiens), P00533 [T790M] (P00533 whole entry T790M): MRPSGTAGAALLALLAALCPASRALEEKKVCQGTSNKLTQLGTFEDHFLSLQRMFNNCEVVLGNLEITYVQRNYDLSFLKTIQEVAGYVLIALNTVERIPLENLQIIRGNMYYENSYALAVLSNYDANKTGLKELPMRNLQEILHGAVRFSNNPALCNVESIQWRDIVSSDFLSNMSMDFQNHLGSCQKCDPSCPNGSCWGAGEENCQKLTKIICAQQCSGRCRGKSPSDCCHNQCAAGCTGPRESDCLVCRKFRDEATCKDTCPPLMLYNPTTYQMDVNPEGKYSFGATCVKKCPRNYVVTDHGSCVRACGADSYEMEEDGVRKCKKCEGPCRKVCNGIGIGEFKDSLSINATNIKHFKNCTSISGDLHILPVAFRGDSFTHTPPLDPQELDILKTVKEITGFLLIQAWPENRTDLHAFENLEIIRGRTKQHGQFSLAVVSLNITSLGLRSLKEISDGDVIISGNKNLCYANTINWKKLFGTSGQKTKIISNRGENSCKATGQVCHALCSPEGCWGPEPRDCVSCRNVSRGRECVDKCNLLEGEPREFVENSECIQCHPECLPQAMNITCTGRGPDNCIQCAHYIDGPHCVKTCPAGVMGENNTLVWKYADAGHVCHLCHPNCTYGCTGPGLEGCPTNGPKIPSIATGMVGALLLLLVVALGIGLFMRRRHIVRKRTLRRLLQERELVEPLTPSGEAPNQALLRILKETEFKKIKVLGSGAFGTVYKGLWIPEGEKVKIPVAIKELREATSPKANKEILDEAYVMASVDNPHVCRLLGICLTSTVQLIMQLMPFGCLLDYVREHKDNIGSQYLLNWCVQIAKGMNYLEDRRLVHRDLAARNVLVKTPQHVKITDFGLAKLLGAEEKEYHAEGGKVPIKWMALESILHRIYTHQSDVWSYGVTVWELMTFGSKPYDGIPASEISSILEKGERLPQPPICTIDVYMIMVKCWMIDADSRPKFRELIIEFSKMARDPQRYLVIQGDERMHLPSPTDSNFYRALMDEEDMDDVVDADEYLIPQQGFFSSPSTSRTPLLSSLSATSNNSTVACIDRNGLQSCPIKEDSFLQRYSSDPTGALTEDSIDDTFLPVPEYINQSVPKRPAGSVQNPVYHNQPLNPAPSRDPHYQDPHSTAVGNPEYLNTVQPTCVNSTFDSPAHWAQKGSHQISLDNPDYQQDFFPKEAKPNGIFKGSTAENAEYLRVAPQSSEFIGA

Sequence of Epidermal growth factor receptor (Homo sapiens), P00533 [L858R] (P00533 whole entry L858R): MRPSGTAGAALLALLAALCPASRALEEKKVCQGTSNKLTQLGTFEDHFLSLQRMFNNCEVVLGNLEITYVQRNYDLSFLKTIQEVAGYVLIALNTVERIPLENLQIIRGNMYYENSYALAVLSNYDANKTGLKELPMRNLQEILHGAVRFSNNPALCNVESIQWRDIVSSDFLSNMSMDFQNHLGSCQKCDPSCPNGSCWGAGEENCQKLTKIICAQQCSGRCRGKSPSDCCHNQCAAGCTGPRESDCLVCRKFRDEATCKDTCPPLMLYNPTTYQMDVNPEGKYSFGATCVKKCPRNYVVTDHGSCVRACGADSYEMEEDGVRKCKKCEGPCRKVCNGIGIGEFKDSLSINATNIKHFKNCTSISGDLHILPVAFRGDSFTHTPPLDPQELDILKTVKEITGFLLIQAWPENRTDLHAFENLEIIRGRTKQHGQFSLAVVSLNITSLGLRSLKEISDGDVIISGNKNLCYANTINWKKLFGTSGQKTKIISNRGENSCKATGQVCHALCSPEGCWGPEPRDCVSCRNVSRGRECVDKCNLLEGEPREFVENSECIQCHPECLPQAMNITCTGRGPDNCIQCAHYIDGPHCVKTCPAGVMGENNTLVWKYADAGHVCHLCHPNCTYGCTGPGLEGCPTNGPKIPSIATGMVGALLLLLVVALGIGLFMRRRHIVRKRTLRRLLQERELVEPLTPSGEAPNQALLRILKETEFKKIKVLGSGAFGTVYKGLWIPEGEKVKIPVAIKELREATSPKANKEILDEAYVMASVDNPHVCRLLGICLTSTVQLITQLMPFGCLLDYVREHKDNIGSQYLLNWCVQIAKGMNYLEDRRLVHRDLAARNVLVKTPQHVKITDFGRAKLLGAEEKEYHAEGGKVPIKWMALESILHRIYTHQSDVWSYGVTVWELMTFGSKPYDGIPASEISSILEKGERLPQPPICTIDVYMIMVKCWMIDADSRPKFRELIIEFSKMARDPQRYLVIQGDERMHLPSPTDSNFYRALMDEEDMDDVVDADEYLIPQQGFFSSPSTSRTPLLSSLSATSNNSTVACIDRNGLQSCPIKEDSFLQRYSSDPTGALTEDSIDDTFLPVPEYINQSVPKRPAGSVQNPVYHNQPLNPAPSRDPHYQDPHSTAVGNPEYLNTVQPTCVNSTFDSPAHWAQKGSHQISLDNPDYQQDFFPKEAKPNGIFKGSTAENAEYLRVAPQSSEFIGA
Sequence of Epidermal growth factor receptor (Homo sapiens), P00533 [L861Q] (P00533 whole entry L861Q): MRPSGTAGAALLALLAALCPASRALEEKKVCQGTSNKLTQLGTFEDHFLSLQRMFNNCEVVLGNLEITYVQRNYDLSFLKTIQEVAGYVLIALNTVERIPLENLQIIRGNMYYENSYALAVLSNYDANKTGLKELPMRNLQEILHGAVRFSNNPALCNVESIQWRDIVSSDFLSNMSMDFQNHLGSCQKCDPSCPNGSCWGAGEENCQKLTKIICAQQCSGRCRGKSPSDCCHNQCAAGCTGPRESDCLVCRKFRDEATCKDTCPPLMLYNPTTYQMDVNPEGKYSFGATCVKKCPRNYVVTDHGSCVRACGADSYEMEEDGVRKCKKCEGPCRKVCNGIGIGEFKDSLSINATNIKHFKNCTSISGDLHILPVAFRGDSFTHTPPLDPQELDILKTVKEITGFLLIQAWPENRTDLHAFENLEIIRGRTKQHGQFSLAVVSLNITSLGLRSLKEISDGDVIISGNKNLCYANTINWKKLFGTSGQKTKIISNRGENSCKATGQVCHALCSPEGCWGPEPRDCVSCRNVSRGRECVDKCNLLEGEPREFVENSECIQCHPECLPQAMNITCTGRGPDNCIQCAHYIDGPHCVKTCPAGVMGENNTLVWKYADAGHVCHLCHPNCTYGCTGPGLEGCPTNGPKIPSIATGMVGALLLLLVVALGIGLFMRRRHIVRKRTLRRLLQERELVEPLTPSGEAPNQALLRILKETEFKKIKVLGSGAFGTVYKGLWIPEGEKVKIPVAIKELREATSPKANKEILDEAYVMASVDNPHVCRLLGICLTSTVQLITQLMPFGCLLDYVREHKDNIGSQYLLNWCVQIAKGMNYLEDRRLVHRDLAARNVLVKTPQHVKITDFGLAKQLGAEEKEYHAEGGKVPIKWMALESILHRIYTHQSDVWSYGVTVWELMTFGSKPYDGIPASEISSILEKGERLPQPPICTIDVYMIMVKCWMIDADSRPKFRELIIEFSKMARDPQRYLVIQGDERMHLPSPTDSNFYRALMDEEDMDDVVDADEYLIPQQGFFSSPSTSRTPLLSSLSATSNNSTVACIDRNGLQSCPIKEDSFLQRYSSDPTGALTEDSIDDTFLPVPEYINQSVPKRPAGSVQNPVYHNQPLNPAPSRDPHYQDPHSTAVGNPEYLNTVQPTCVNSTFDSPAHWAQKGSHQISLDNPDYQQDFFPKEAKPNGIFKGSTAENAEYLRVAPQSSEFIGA
Sequence of Tyrosine-protein kinase CSK (Homo sapiens) (P41240 2-450 limits assumed): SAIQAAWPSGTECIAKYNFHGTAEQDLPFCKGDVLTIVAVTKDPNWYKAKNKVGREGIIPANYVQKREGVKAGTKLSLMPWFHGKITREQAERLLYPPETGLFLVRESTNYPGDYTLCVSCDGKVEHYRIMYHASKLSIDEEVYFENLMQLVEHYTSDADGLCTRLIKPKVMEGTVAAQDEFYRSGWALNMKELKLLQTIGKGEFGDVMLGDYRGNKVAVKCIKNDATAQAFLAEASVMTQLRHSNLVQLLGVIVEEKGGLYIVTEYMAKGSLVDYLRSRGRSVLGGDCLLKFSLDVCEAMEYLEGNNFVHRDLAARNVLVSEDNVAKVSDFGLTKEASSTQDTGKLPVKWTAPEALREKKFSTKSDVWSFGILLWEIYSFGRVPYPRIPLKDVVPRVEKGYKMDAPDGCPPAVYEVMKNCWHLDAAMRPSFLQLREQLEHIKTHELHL

`COc1ccccc1Nc1ncc(-c2ccccc2)o1`: the inhibition in assay [1] was found to be 3.11%; in assay [2] it was 0.86%; in [3], 0.42%; in [4], 1.13%; in [5] it was 5.3%; in assay [6] it was 0.79%. For the same compound, the inhibition in [7] was 0.46%; in assay [8], 1.31%; in assay [9], 1.75%; in [10] it was 2.11%.
In the case of `CC1=C(C(=O)Nc2ccc3[nH]ncc3c2)C(c2ccc(Cl)c(Cl)c2)CC(=O)N1` (stereo not given), the inhibition in assay [1] turned out to be 4.23%; in assay [2] it was 3.12%; in assay [3], 3.67%; in assay [4], 6.77%; in assay [5], 8.22%; in [6], 1.45%. The inhibition came out at 5.4% in [7], 1.95% in [8], 0.96% in assay [9] and 0.19% in assay [10].
For the compound `Fc1cccc(COc2ccc(Nc3ncnc4cc(-c5ccc[nH]5)sc34)cc2Cl)c1`, the inhibition in [1] is 1.12%; in assay [2], 0.15%; in assay [3], -1%; in assay [4] it was 66.2%; in assay [5], 77.3%; in assay [6], 32.5%. Also, the inhibition is 82.9% in assay [7], 37.8% in [8], 71.8% in assay [9] and 0.21% in assay [10].
Consider `NCc1ccc(-c2nc(-c3ccc(Cl)c(O)c3)c(-c3ccncc3)[nH]2)cc1`, for which the inhibition in assay [1] stood at 7.83%; in assay [2] it was 0.6%; in assay [3], 9.1%; in assay [4], 4.77%; in [5] it was 21.8%; in [6], 1.78%. For the same compound, the inhibition is 31.9% in assay [7], 1.15% in [8], 13.5% in assay [9] and -0.03% in assay [10].
Regarding `COc1ccc(-c2nn3ncccc3c2-c2ccnc(Nc3ccc(Cl)c(C(F)(F)F)c3)n2)cc1`, the inhibition in [1] is 5.3%; in [2], 0.69%; in assay [3], 3.24%; in assay [4] it was 0.68%; in assay [5], 3.67%; in assay [6], 1.63%. In addition, the inhibition came to 14.3% in [7], 2% in [8], 5.96% in [9] and 0.44% in assay [10].
Turning to `O=C1NC(=O)C(c2ccccc2Cl)=C1Nc1cccc(O)c1`, the inhibition in assay [1] was 3.08%; in [2], -0.34%; in assay [3], -0.1%; in assay [4] it was 2.49%; in assay [5], 5.23%; in assay [6], 3.81%. Also, the inhibition in assay [7] came to 3.71%; in assay [8] it was 0.72%; in assay [9] it was 3.71%; in assay [10], 1.27%.
As to `NS(=O)(=O)c1cccc(-c2ccc3c(NC(=O)C4CC4)n[nH]c3c2)c1`, the inhibition in [1] is -3.46%; in assay [2], -0.11%; in assay [3], -9.65%; in assay [4], 0.04%; in [5] it was 0.71%; in [6] it was -0.88%. Also, the inhibition in assay [7] was -2.32%; in [8] it was 1.67%; in assay [9] it was -0.49%; in assay [10] it was -1.44%.
Turning to `Nc1nc(-c2ccc3c(c2)C(=Cc2cc(Br)c(O)c(Br)c2)C(=O)N3)cs1`, the inhibition in [1] is -6.6%; in assay [2] it was 0.46%; in assay [3], 2.46%; in assay [4] it was 0.84%; in [5], 5.53%; in assay [6], -3.68%. Besides, the inhibition is 8.58% in assay [7], 0.03% in assay [8], 1.67% in assay [9] and -1.77% in assay [10].
On to `Cc1nnc(-c2ccc(C)c(-c3ccc(C(=O)Nc4cccc(C#N)c4)cc3)c2)o1`, for which the inhibition in assay [1] amounted to 6.38%; in [2] it was 1.45%; in assay [3], 1.83%; in assay [4] it was 6.74%; in assay [5], 8.18%; in assay [6], 0.95%. Further, the inhibition in [7] came to 3.01%; in [8] it was 1.88%; in [9], 2.37%; in assay [10] it was 1.41%.
As to `CS(=O)(=O)CCNCc1ccc(-c2ccc3ncnc(Nc4ccc(OCc5cccc(F)c5)c(C(F)(F)F)c4)c3c2)o1`, the inhibition in assay [1] worked out at 2.03%; in assay [2], 1.18%; in assay [3] it was 0.88%; in assay [4], 12.8%; in [5], 65.9%; in assay [6], 6.6%. In addition, the inhibition in assay [7] came to 46.2%; in assay [8], 20.6%; in assay [9] it was 40.8%; in assay [10], 2.44%.
Consider `CC1=C(C(=O)Nc2ccc3[nH]ncc3c2)C(c2ccc(F)cc2)NC(=O)N1` (stereo not given), for which the inhibition in assay [1] is 1.35%; in [2], 0.44%; in assay [3], 0.08%; in assay [4], -0.6%; in assay [5], 1.27%; in [6], 3.85%. The inhibition in [7] turned out to be 4.77%; in assay [8], 2.31%; in [9], 1.33%; in assay [10], 0.71%.
Regarding `CCCN1CCC(Oc2cc(Nc3nc(Nc4cccc(F)c4C(N)=O)c4cc[nH]c4n3)c(OC)cc2Cl)CC1`, the inhibition is 0.71% in assay [1]; 5.18% in assay [2]; 9.57% in assay [3]; 1.11% in [4]; 2.64% in assay [5]; 1.86% in [6]. For the same compound, the inhibition in assay [7] was 1.31%; in assay [8], 1.13%; in assay [9], 0.75%; in [10] it was -0.41%.
Consider `CS(=O)(=O)CCN(CC#N)Cc1ccc(-c2ccc3ncnc(Nc4ccc(OCc5cccc(F)c5)c(Cl)c4)c3c2)o1`, for which the inhibition is 4.77% in assay [1]; 0.7% in [2]; 0.75% in [3]; 69.4% in assay [4]; 77.2% in assay [5]; 36.5% in assay [6]. The inhibition in assay [7] was found to be 83.6%; in assay [8] it was 41.5%; in assay [9], 76.2%; in [10], 1.04%.
Take `CCc1cccc(NC(=O)Nc2ccc(Oc3ccc4nc(NC(=O)OC)[nH]c4c3)cc2)c1`: the inhibition is 3.75% in assay [1]; 78% in assay [2]; 80.2% in assay [3]; 8% in [4]; 7.33% in assay [5]; 2.52% in [6]. The inhibition in assay [7] was 5.42%; in assay [8] it was 0.96%; in assay [9], 2.05%; in [10], 1.06%.
On to `COc1cc2c(cc1Nc1nc(N3CCc4ccccc43)c3cc[nH]c3n1)N(C(=O)CN(C)C)CC2`, for which the inhibition was 0.41% in [1]; 0.28% in assay [2]; 0.74% in assay [3]; -0.08% in [4]; 1.28% in assay [5]; 1.45% in assay [6]. Further, the inhibition in assay [7] was 2.18%; in assay [8] it was 1.47%; in assay [9] it was -0.39%; in [10], 1.57%.
For `CC1=C(C(=O)Nc2ccc3[nH]ncc3c2)C(c2ccc3ccccc3c2)CC(=O)N1` (stereo not given), the inhibition in assay [1] is 8.49%; in [2], 1.3%; in [3], 0.24%; in assay [4] it was 1.29%; in [5] it was 5.76%; in assay [6] it was 3.81%. Besides, the inhibition in [7] was found to be 6.61%; in assay [8], 2.89%; in assay [9], 1.33%; in assay [10], 1.06%.

The values above are taken from ChEMBL document CHEMBL1961873, “Compounds: GSK PKIS; Assays: Nanosyn kinase panel” (2012).
